# Measurements as given in the supplement of paper PMC11001985.
# Unmarked numbers belong to inactive results.
# Molecular target: ATP1B3 (UniProt P54709)
# Experiment: lysine labeling ratio R10:1 (500 µM / 50 µM probe), SILAC-ABPP in living cells; higher = lower intrinsic lysine reactivity toward the probe, active = 2 or less
# Details: HeLa, probe concentrations 500 vs 50 µM
# Experimental: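 Living HeLa cells (SILAC light/heavy) in PBS at room temperature were labeled with 50 µM versus 500 µM of the lysine-reactive, reductant-cleavable probe OPA-S-S-alkyne (SILAC labeling time not stated). Probe-modified peptides were CuAAC-biotinylated, captured on neutravidin and eluted with DTT/IAA, then quantified by LC-MS/MS. R = median peptide ratio per lysine (500/50 µM), combined over 3 forward and 3 reverse SILAC replicates. Ratios are capped at 20; R < 2 = hyper-reactive.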
# ATP1B3, sequence (P54709 whole entry): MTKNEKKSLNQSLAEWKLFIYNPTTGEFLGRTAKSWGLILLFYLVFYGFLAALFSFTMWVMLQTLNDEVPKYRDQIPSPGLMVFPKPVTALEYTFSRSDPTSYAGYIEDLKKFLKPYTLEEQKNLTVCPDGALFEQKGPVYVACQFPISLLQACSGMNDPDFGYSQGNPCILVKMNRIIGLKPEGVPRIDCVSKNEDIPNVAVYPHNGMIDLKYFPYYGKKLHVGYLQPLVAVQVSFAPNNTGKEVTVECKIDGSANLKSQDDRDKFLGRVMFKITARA
structure (smiles),measurement,setting,value
C#CCNC(=O)CCSSCCC(=O)NCCc1ccc(C=O)c(C=O)c1,lysine labeling ratio R10:1,lysine site: K182,5.21
same,lysine labeling ratio R10:1,lysine site: K220,0.695 (active)
same,lysine labeling ratio R10:1,lysine site: K259,3.28
same,lysine labeling ratio R10:1,lysine site: K266,2.22
same,lysine labeling ratio R10:1,lysine site: K274,9.2
